Screening data (PubChem)
APOBEC3A inh = blocks human APOBEC3A ssDNA deamination; P31941; recombinant A3A, FAM/TAMRA ssDNA deamination fluorescence; inhibition, % at 20 µM; 0.41% of 330,000 active;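 active = at least 40% inhibition at 20 µM here, with at most 30% in a related deaminase screen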;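 note: plate controls were A3A with DMSO for no effect and wells lacking A3A enzyme for full effect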
Target sequence (P31941 whole entry, looked up): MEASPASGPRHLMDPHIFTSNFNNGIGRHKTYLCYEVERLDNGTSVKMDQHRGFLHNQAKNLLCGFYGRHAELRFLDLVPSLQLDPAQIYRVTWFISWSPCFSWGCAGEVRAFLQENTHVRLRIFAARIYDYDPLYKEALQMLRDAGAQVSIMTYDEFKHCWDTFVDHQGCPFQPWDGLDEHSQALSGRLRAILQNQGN
rCAG RNA binder = r(CAG) repeat RNA binding. TO-PRO-1 dye displacement fluorescence. inhibition, % at 3 µM. 1.3% of 370,000 active;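 active = inhibition above the plate cutoff, the mean of all test compounds on that plate plus 3 SD, cut at about 35% in these data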;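 note: 0% = DMSO alone and 100% = 100 µM mitoxantrone as full dye displacement; higher means more dye released from RNA so lower well fluorescence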
aDG glyco up = increases alpha dystroglycan glycosylation; Pro5-aDG cells, alpha-DG glycosylation AlphaScreen (IIH6); 0% Pro5, 100% B10-LARGE cell signal; activation, % at 10 µM; 0.22% of 360,000 active; AID 624168;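 active = activation of at least 8% versus controls, or a plate z-score of at least 8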;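 note: Pro5 are CHO cells carrying HIG-tagged alpha-DG that lacks glycosylation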
ALR H2O2 inh = blocks human ALR sulfhydryl oxidase activity; 3.8% of 290,000 active; purified ALR, DTT oxidation, H2O2 HRP-luminol luminescence; P55789; inhibition, % (concentration not given with the values); AID 485317;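 active = mean replicate inhibition above about 79%, with every replicate also reaching it, limit read from the data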
APOBEC3G inh = inhibitors of human APOBEC3G DNA deaminase | recombinant A3G, ssDNA deamination FAM/TAMRA fluorescence | inhibition, % at 20 µM | 0.28% of 330,000 active | AID 493012 | Q9HC16;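 active = inhibition of at least 40% at 20 µM, with no more than 30% in the related APOBEC3A deaminase screen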;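 note: plate controls were DMSO wells with A3G for no effect and wells lacking A3G enzyme for full effect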
PHOSPHO1 inh = inhibitors of human PHOSPHO1 phosphatase | 1.1% of 290,000 active | AID 1565 | inhibition, % at 13.3 µM | Q8TCT1 | recombinant PHOSPHO1, absorbance phosphatase assay; in the data active = inhibition above about 60%
Target sequence (Q8TCT1 whole entry, looked up): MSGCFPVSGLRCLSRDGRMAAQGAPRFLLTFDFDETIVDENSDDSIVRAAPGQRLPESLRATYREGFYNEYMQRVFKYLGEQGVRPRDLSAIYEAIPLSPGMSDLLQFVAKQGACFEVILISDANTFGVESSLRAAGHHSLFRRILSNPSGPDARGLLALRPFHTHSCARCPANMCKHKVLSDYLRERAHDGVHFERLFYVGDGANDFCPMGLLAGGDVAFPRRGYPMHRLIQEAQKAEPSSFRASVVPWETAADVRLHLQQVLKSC
rCAG bind conf = r(CAG) RNA repeat binding, confirmation; shares compounds with rCAG RNA binder; TO-PRO-1 dye displacement fluorescence; inhibition, % at 3 µM; 70% of 4,300 active; AID 652065;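 active = inhibition above a per-plate cutoff, the mean inhibition of sample wells plus 3 SD, cut at about 35% in these data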;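 note: loss of TO-PRO-1 fluorescence as compound displaces dye from 1x1 AA loop RNA; 0% = DMSO only wells and 100% = 100 µM mitoxantrone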
DNA CAG counter = counter-screen for rCAG RNA binders: DNA CAG dye complex inhibitors. shares compounds with rCAG RNA binder. d(CAG) DNA oligo TO-PRO-1 dye displacement, fluorescence. inhibition, % at 3 µM. 94% of 4,300 active. AID 652068;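 active = inhibition above its plate's cutoff, the mean test-well inhibition plus 3 SD, cut at about 4.8% in these data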;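 note: 0% = DNA dye mix with DMSO and 100% = 100 µM mitoxantrone; hits displace the dye from DNA and so lower well fluorescence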
dCAG dye DR = counter-screen for rCAG binders: inhibitors of DNA CAG TO-PRO-1 complex | shares compounds with rCAG RNA binder | DNA CAG/GTC duplex TO-PRO-1 dye displacement fluorescence | IC50, µM | 20% of 250 active; in the data active = IC50 below about 10 µM
* hit, by the source's call; i = inactive; ? = inconclusive; . = no result given. This is a sample that favours compounds with a hit; in the whole collection about 5.4% have one here.

SMILES	APOBEC3A inh	rCAG RNA binder	aDG glyco up	ALR H2O2 inh	APOBEC3G inh	PHOSPHO1 inh	rCAG bind conf	DNA CAG counter	others
C/C(CC(=O)Nc1ccc(Cl)c(C(F)(F)F)c1)=N\NC(=O)c1cccc(O)c1	-2	4	0	4	-9	13	.	.
COc1cc(NS(=O)(=O)c2ccc(NC(=O)COc3ccccc3C)cc2)nc(OC)n1	-3	45*	0	99*	-7	55	32	13*
CCOC(=O)C1=C(C)N=C2SC(C(=O)OC)=CC(=O)N2C1c1cccc(OC)c1 (configuration not stated)	-2	29	0	-8	-2	-104	.	.
Cc1ccc2nc(-c3ccc(NC(=O)CSc4nnc(-c5cccc(Cl)c5)n4Cc4ccco4)cc3)sc2c1	.	45*	.	.	.	.	16	8.7*
O=C(CNC(=O)c1ccco1)N/N=C/c1cc(Br)ccc1O	-2	5	0	.	-9	-20	.	.
O=C(NCc1c(F)cccc1F)C1CCCN(c2ncccn2)C1 (configuration not stated)	.	-1	.	.	.	.	.	.
COc1ccc(/C=N/Nc2ccccc2C(=O)O)cc1Cn1cc([N+](=O)[O-])cn1	1	50*	0	.	-3	60*	40*	13*
N#C/C(=N\Nc1cccc([N+](=O)[O-])c1)C(=O)c1ccc(Br)cc1	2	76*	0	-3	-6	42	87*	52*
CCN(C(=O)CN1CCN(c2ccccc2F)CC1)c1c(N)n(Cc2ccccc2)c(=O)[nH]c1=O	2	-7	0	-13	-4	-7	.	.
CCOC1CCCc2oc(-c3ccc(OC)cc3)c(C#CCCO)c21 (configuration not stated)	.	5	0	.	.	.	.	.
Cc1cc(C)cc(NC(=S)N(Cc2ccc(Cl)cc2)Cc2ccc(C(=O)O)cc2)c1	0	49*	0	?	-2	-16	65*	29*
C[C@H](CO)N1C[C@H](C)[C@@H](CN(C)C(=O)Cc2cccnc2)Oc2ncc(C#CCc3ccccc3)cc2C1=O	.	10	.	.	.	.	.	.
Cc1oc(-c2ccccc2)nc1CSc1nc2c(c(=O)[nH]1)CCC2	4	0	4	.	-1	-9	.	.
CCCOc1cccc(C2C(C(=O)c3ccc(C)o3)=C(O)C(=O)N2c2nc(C)c(C(C)=O)s2)c1 (configuration not stated)	3	36*	0	97*	-3	-24	57*	18*	dCAG dye DR=i
C=CCN(CC#Cc1cccnc1)Cc1ccc(OC)cc1OC	.	-3	.	.	.	.	.	.
Cc1c(/C=C2\SC(=Nc3cccc(C(=O)O)c3)NC2=O)c2ccccc2n1C	32	45*	0	.	7	13	40*	15*
O=C(Nc1cc([N+](=O)[O-])ccc1O)c1ccc2c(c1)C(=O)N(Cc1ccco1)C2=O	5	83*	0	98*	3	10	64*	25*
N#Cc1c(SC(C(=O)O)c2ccccc2)nc2c(c1-c1cccs1)CCCC2 (configuration not stated)	-3	67*	0	.	-6	28	74*	28*	dCAG dye DR=i
Cc1ccc(S(=O)(=O)Nc2cc(C(=O)Nc3cc(C)cc(C)c3)ccc2Cl)cc1	-1	36*	0	-1	-8	-6	42*	9.8*
COc1ccc(OC)c(/C=C2\SC(=S)N(NS(=O)(=O)c3ccc(C)cc3)C2=O)c1	-2	84*	0	6	-6	-1	87*	52*
